# Screens deposited in PubChem by National Center for Advancing Translational Sciences (NCATS).
# ELG1 DNA repair = inhibitors of ELG1-dependent DNA repair in HEK293T cells. HEK293T ELG1-luciferase reporter, luminescence, 16 h; DNA damage induced by 5-fluorouridine. Potency, µM (highest dose often 46.1 µM), for inactives: top-dose activity change, negative = inhibition, most hits filed as inhibitors. 330,000 compounds, 2.3% hits. AID 504467; also: nearly all actives have a fitted effect of over 55% in size
#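 Reporter activity after DNA damage by 5-fluorouridine is monitored. Compound-treated cells incubate 16 hr at 37 °C, then ONE-Glo is added for 30 min before luminescence reading.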
# RORg inh = ROR gamma (mouse) transcription inhibition. 310,000 compounds, 5.4% hits. Potency, µM (doses to about 53.6 µM), without a hit: at the highest dose activity change, negative = inhibition, most hits filed as inhibitors. Drosophila S2 Gal4-RORgamma UAS-luciferase reporter, 20 h; also: nearly all actives have a fitted effect of over 60% in size
# Target sequence (P51450 whole entry, looked up, the tested form may be a part): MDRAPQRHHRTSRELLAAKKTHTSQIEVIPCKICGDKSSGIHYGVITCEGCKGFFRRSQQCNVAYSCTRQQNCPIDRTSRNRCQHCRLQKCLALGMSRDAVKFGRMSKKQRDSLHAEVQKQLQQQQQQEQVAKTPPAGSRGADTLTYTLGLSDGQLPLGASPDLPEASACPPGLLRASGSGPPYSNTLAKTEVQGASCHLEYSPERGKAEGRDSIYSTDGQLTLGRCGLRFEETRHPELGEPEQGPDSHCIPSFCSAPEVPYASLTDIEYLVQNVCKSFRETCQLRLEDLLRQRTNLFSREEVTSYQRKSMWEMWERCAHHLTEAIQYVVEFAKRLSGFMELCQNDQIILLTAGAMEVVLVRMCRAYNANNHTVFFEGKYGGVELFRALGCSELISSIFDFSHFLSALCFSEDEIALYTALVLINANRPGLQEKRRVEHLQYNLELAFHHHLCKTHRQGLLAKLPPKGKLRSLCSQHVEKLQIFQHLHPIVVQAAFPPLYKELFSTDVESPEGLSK
#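 ROR gamma transcriptional activity was tracked as Gal4-UAS luciferase output in stably transfected Drosophila Schneider cells, with compound added 1 hr before 700 uM copper sulfate induction and a 20 hr ambient-temperature incubation.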
# DT40 TDP1 no CPT = qHTS for Inhibitors of human tyrosyl-DNA phosphodiesterase 1 (TDP1): qHTS in cells in absence of CPT. DT40 Tdp1-/- hTDP1 cells, no CPT, ATP luminescence, 48 h. Potency, µM (doses to about 46.2 µM), without a hit: top-dose activity change, negative = growth inhibition, most hits filed as inhibitors. 420,000 compounds, 15% hits; also: nearly all actives have a fitted effect of over 55% in size
#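 Cells were dispensed at 400 per well, compounds added by pin tool, plates incubated ≥48 hr at 37 °C, then CellTiter-Glo added for 30 min at room temperature before luminescence reading. Line: DT40 Tdp1-/- complemented with hTDP1; camptothecin omitted.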
# VP16 counter = Gal4-VP16 reporter inhibition counter-screen | Potency, µM (top dose mostly 53.6 µM), without a hit: top-dose activity, negative = inhibition, hits mostly inhibitors | AID 2546 | Drosophila S2 Gal4-VP16 UAS-luciferase, luminescence, 20 h | 310,000 compounds, 3.5% hits;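 also: Gal4-VP16 expression switched on by copper sulfate through the metallothionein promoter; nearly all actives have a fitted effect of over 50% in size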
# 12-LOX inh = blocks human arachidonate 12S-lipoxygenase; P18054; purified 12hLO, xylenol orange hydroperoxide absorbance; Potency, µM (titrated, usually from 108 µM), without a hit: top-dose activity change, negative = inhibition, usual class: inhibitors; 580,000 compounds, 1.1% hits; AID 1671190
#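 Purified human 12hLO at 150 nM in 25 mM Hepes, 0.01% Triton X-100, pH 7.0, preincubated 15 min at room temperature with compound. Reaction started with 40 uM arachidonic acid, 30 min at room temperature. Hydroperoxide measured by Fe-xylenol orange, 573/405 nm absorbance ratio.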
# DT40 TDP1 CPT = growth inhibition of DT40 Tdp1-/-;hTDP1 cells with camptothecin (screen for TDP1 inhibitors); Potency, µM (top dose mostly 46.2 µM), inactives show at the top dose activity change, negative = growth inhibition, usual class: inhibitors; chicken DT40 Tdp1-/-;hTDP1 cells + 20 nM CPT, ATP luminescence, 48 h; AID 686979; 420,000 compounds, 12% hits; also: nearly all actives have a fitted effect of over 55% in size
#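 Chicken DT40 Tdp1-/- cells stably complemented with human TDP1 were seeded at 400 cells/well in medium containing 20 nM camptothecin, exposed to pin-transferred compounds, and grown at 37 °C for at least 48 hr. Viability was read as ATP luminescence.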
# The depositor's hits bear a star; i = inactive; ? = inconclusive; / = not tested or not shown; [ ] = dose if it differs, or a comment. An excerpt weighted towards active compounds, which were near 15% of everything screened. Calls follow the shape of the dose curve; as a rule, active = well fitted curve in the direction sought with a large enough effect; inconclusive = small, poorly fitted or top-dose-only effect, or another doubt; inactive = no such curve, though single readings can be large; an effect the other way counts as inactive or inconclusive. % is scaled to controls: 0 for no effect and ±100 for the full control effect; potency is read from the fitted curve at half-maximal effect.
SMILES,ELG1 DNA repair,RORg inh,DT40 TDP1 no CPT,VP16 counter,12-LOX inh,DT40 TDP1 CPT
CCOC(=O)c1cc(-c2ccccc2)n(CCCC(=O)Nc2cccc(C)c2C)c1C,/,/,?,/,-12%,16µM*
CCCCCOc1ccc(C(C)=O)cc1,/,/,/,/,-1%,/
O=C(CN1CCN(S(=O)(=O)c2ccc(Br)cc2)CC1)N/N=C/c1ccc(Br)s1,?,6.3µM*,?,8.9µM*,-12%,?
CCN(CC)S(=O)(=O)c1ccc(C(=O)OCCN2C(=O)c3cccc4c(N5CCOCC5)ccc(c34)C2=O)cc1,?,15%,18µM*,5%,9%,?
COCCCn1c(SCc2nnc(-c3ccc(OC)c(OC)c3)o2)nc2ccccc2c1=O,12µM*,?,23µM*,-6%,-1%,?
On1c2c(c3c4nonc4ccc31)CCCC2,13µM*,?,/,22µM*,/,/
COc1ccc(/C=C/c2cc(C(=O)O)c3ccccc3n2)cc1,?,1.1µM*,15µM*,1.4µM*,?,10µM*
Cc1ccsc1/C=C1\SC(N2CC(C)OC(C)C2)=NC1=O (stereo not given),?,21%[10 µM],15µM*,-11%,-22%,?
COc1ccc(O)c(C(=O)c2cnn(-c3ccc(Cl)cc3)c2)c1,20%,?,-8%,7%,-27%,2%
CN(C)Cc1ccc2c(c1)c(OC(C)(C)C(=O)NCCN1CCOCC1)nn2Cc1ccccc1,/,/,/,/,43%,/
O=C(c1ccncc1)N1N=C2CCCCCC2C1(O)C(F)(F)F (stereo not given),-29%,36%,14%,-9%,1%,0%
Cc1ccc(NC(NC(=O)c2ccc(C(C)(C)C)cc2)C(Cl)(Cl)Cl)cc1C (stereo not given),/,/,/,/,9%,/
O=C(Nc1nc2ccccc2s1)C1CCN(C(=O)c2ccco2)CC1,0%,?,15µM*,19%,?,?
O=C(c1ccc(Cl)cc1)N1CCn2c(nn(-c3ccc(F)cc3)c2=O)C1,/,/,/,/,16%[6.33 µM],/
Cc1ncc(CO)c(/C=N/NC(=O)c2cc(Br)ccc2O)c1O,16µM*,-42%,16µM*,-8%,-29%,16µM*
CCCOc1ccc(Cn2cnc3ccccc32)cc1,-8%,16µM*,13µM*,?,9%,?
COc1ccc(-c2cc3nc(C)c(CCC(=O)N4CCN(c5ccccn5)CC4)c(C)n3n2)c(OC)c1,?,0%,16µM*,?,0%,?
CCN1CC(CNCc2cn(-c3ccc(OC)cc3)nc2-c2ccccc2Cl)CC1=O (stereo not given),7%,-1%,?,-4%,0%,?
CC(C)CNC(=O)Cc1ccc2c(c1)CCCC2,/,/,/,/,21%,/
CCOC(=O)c1cc(-c2ccccc2)n(CCC(=O)O)c1C,-8%,18%,-21%,-5%,18%,-26%
Cc1cc(Cl)ccc1NC(=O)COC(=O)c1cc([N+](=O)[O-])ccc1N1CCOCC1,?,/,?,/,?,-11%
COc1ccc(C(=O)N/N=C/c2ccccn2)cc1OC,-26%,?,?,?,0%,?
Fc1ccccc1Oc1nc(-c2ccncc2)nc2ccccc12,7%,-28%,16µM*,2%,116%,?
CCOc1ccc(NC(=S)NC(=O)c2cccnc2)c([N+](=O)[O-])c1,16%,20µM*,-1%,18µM*,?,4%
